{"source": "the OligoGym collection"}
{"molecular_target": "GHDC", "experiment": "pooled miR-30 sensor sort-seq; sequence = guide strand", "settings": "shRNA"}
{"sequence": "TTGTAGGCACCAACCACTCGCA", "sensor-assay potency score (higher = more potent)": -0.926}
{"sequence": "TGCTGCTCTCCACACAGCCATG", "sensor-assay potency score (higher = more potent)": -2.06}
{"sequence": "TCCAGCCTGCAGATGAACCTGA", "sensor-assay potency score (higher = more potent)": -0.985}
{"sequence": "CTGCTCTCCACTGTCTTCCTGC", "sensor-assay potency score (higher = more potent)": -1.58}
{"sequence": "TCAGAGAACAGGTCTTCACCAA", "sensor-assay potency score (higher = more potent)": 0.187}
{"sequence": "TTATGTCTGTGCTCCTTCTGAG", "sensor-assay potency score (higher = more potent)": -0.0646}
{"sequence": "TTTTCCTCTGACAGATTCCTCA", "sensor-assay potency score (higher = more potent)": -0.542}
{"sequence": "TAGCTCTTCACCATCAGTCTCC", "sensor-assay potency score (higher = more potent)": 0.0115}
{"sequence": "TTCCTCTGACAGATTCCTCAGC", "sensor-assay potency score (higher = more potent)": -0.103}
{"sequence": "TCCACTGTCTTCCTGCTGGGTC", "sensor-assay potency score (higher = more potent)": -1.07}
{"sequence": "ATTGTAGGCACCAACCACTCGC", "sensor-assay potency score (higher = more potent)": 0.0645}
{"sequence": "AGAAGTTCGACAGCCGTCCCAG", "sensor-assay potency score (higher = more potent)": -0.973}
{"molecular_target": "GHRL", "experiment": "pooled miR-30 sensor sort-seq; sequence = guide strand", "settings": "shRNA"}
{"sequence": "TTGATTCCAACATCAAAGGGGG", "sensor-assay potency score (higher = more potent)": 0.299}
{"sequence": "TGAGCTTGTACAACAGTCGTGG", "sensor-assay potency score (higher = more potent)": 0.776}
{"sequence": "TTCTGCTTGACCTCCATCTTCC", "sensor-assay potency score (higher = more potent)": -0.0657}
{"sequence": "TGCTTGACCTCCATCTTCCGGG", "sensor-assay potency score (higher = more potent)": -0.583}
{"sequence": "TACTGAACCCCTGACAGCTTGA", "sensor-assay potency score (higher = more potent)": -0.592}
{"sequence": "TCTCTGCTGGACTCTCTGGTGT", "sensor-assay potency score (higher = more potent)": -0.98}
{"sequence": "TTCTCTGCTGGACTCTCTGGTG", "sensor-assay potency score (higher = more potent)": -0.904}
{"sequence": "TGTCCTGAAGAAACTTCCCCAG", "sensor-assay potency score (higher = more potent)": -1.03}
{"sequence": "TTGACCTCCATCTTCCGGGCGG", "sensor-assay potency score (higher = more potent)": -0.454}
{"sequence": "TTTCTCTGCTGGACTCTCTGGT", "sensor-assay potency score (higher = more potent)": 0.0983}
{"sequence": "TAGAGCTCGGGGCTGCAGCTTG", "sensor-assay potency score (higher = more potent)": -0.899}
{"sequence": "TCTTCGACTCCTTTCTCTGCTG", "sensor-assay potency score (higher = more potent)": -0.622}
{"molecular_target": "GHR", "experiment": "pooled miR-30 sensor sort-seq; sequence = guide strand", "settings": "shRNA"}
{"sequence": "TTCATCAACAGAGAAACACTTT", "sensor-assay potency score (higher = more potent)": 0.81}
{"sequence": "TAGAAGTCTGTCTGTGTCTGAT", "sensor-assay potency score (higher = more potent)": -0.00194}
{"sequence": "TCATACTCCAGAACCATCCATC", "sensor-assay potency score (higher = more potent)": -0.368}
{"sequence": "TATGAATGGAGGTATAGTCTGG", "sensor-assay potency score (higher = more potent)": 0.0222}
{"sequence": "TTCTGGTATAGAACAGCTGTAT", "sensor-assay potency score (higher = more potent)": -1.1}
{"sequence": "TTAGAAGTCTGTCTGTGTCTGA", "sensor-assay potency score (higher = more potent)": 0.716}
{"sequence": "TAGCTCAATAAATTCAACCCAA", "sensor-assay potency score (higher = more potent)": -0.0787}
{"sequence": "TTAGCTTGATACAATAAGGTAT", "sensor-assay potency score (higher = more potent)": 0.218}
{"sequence": "TTTCTGAATATCTGCATTGCGT", "sensor-assay potency score (higher = more potent)": -0.999}
{"sequence": "TGAACTTGGATTGCTTAGCTGA", "sensor-assay potency score (higher = more potent)": 0.127}
{"sequence": "TAATCTTTGGAACTGGAACTGG", "sensor-assay potency score (higher = more potent)": -0.523}
{"molecular_target": "GHSR", "experiment": "pooled miR-30 sensor sort-seq; sequence = guide strand", "settings": "shRNA"}
{"sequence": "ATCTGAGCAATCTCCAAGGAGC", "sensor-assay potency score (higher = more potent)": -1.45}
{"sequence": "TTGCTTGTGGTTCTGGTCCCTG", "sensor-assay potency score (higher = more potent)": -0.711}
{"sequence": "TAGCGCTCGACGCTCAGCGCTG", "sensor-assay potency score (higher = more potent)": -1.17}
